Source: PubChem (National Center for Advancing Translational Sciences (NCATS))
RE007 growth inh: less growth of the S. pombe RE007 Vpr strain; S. pombe RE007 Vpr strain, BacTiter-Glo ATP luminescence, 24 h; Potency, µM (highest dose often 92.2 µM), hits mostly inhibitors; 0.21% of 360,000 active; active means well fitted falling curve with a large enough effect; inconclusive means small, poorly fitted or top-dose-only effect; inactive means no such curve, though single readings can be large or run the other way; further: nearly all actives have a fitted effect of over 50% in size
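Fission yeast RE007 carrying one integrated HIV-1 vpr copy, seeded at OD 0.01 in PMG+AL medium with 23 nL pinned compound. Grown 24 h at 30 degrees; viability read by BacTiter-Glo luminescence after 5 min.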
LmPK inh: LmPK (Leishmania mexicana) enzyme inhibition; Q27686; purified LmPK, Kinase-Glo ATP luminescence, 1 h; Potency, µM (titrated, usually from 57.5 µM), most hits filed as inhibitors; 0.37% of 290,000 active; AID 1721
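Pyruvate kinase activity monitored as ATP production (luciferase luminescence). Conditions: 0.1 nM enzyme, 0.5 mM PEP, 0.1 mM ADP, 1 h, RT; normalized against uninhibited and no-enzyme wells.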
Tb PYK inh: blocks Trypanosoma brucei pyruvate kinase; TbPYK enzyme, Kinase-Glo Plus ATP luminescence, 45 min; Potency, µM (top dose mostly 76.8 µM), hits mostly inhibitors; AID 624173; 0.12% of 410,000 active; Q57TT1; further: nearly all actives have a fitted effect of over 50% in size
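Assay buffer: 50 mM TEA pH 7.2, 100 mM KCl, 10 mM MgCl2, 0.05% BSA, 0.01% Tween-20. Pyruvate kinase from T. brucei plus substrate met compound, then ADP (130 uM final). Luminescence was read post 45 min RT.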
Cycloheximide cs: counter-screen hit for Shiga toxin inhibitors, cycloheximide. cell reporter, cycloheximide protein synthesis inhibition counterscreen. 12% of 300,000 active. AID 2314. max response, %; in the data active means max response mostly above about 13%, no sharp cut-off; inactive means mostly below about 14%; further: read at 38.3 µM for the half of the compounds with a filed dose
Shiga toxin inh: Shiga toxin inhibition; Vero cells, Shiga toxin protein synthesis inhibition reporter; inhibition, % at 38.7 µM; 9.2% of 290,000 active; AID 2315; in the data active means inhibition mostly above about 28%, no sharp cut-off; inactive means mostly below about 43%
Giardia FBPA inh: blocks Giardia fructose-bisphosphate aldolase activity. A8B2U2. purified Giardia FBPA. Potency, µM (titrated, usually from 59.6 µM), actives largely listed as inhibitors. 0.71% of 290,000 active; further: nearly all actives have a fitted effect of over 55% in size
Target sequence (A8B2U2 whole entry, looked up): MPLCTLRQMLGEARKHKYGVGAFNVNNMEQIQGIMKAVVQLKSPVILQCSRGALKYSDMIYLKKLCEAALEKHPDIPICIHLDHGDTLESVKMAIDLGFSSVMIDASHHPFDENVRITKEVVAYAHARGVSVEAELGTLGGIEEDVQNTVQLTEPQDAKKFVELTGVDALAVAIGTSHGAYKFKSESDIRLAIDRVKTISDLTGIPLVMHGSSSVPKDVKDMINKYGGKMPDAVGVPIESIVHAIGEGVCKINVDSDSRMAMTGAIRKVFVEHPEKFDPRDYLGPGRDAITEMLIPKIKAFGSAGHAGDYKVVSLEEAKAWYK
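Giardia FBPA (40 nM reagent) was preincubated 10 min at RT with compound (up to 57.5 uM final), then substrate plus GAPDH/TPI/NAD/arsenate coupling system with diaphorase/resazurin was added; resorufin fluorescence (525/598 nm) was read after 20 min.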
A number is an active result; [ ] = dose if it differs, or a comment. Many of the other results were omitted from the sample, so hits are more common in it than they were. Unless noted, the call rests on the fitted dose curve; in most records, active means well fitted curve in the direction sought with a large enough effect; inconclusive means small, poorly fitted or top-dose-only effect, or another doubt; inactive means no such curve, though single readings can be large; an effect the other way counts as inactive or inconclusive.

Screening COc1ccccc1CCNC(=O)Cc1c(C)c2c(O)cc(C)cc2oc1=O returned Tb PYK inh inactive.
CC(=O)Nc1ccc(S(=O)(=O)NC2=NCN(C(C)C)CN2)cc1 was read as Tb PYK inh inactive.
For COc1ccc(C(CNC(=O)c2ccco2)N2CCCC2)cc1 (stereo unspecified) the results were RE007 growth inh inactive and Tb PYK inh inactive.
O=C(COC(=O)C1=COCCO1)NCc1ccc(Cl)cc1 was read as RE007 growth inh inactive, LmPK inh inactive, Tb PYK inh inactive, Cycloheximide cs inactive, Shiga toxin inh inactive and Giardia FBPA inh inactive.
Screening COc1cc(OC)c(NC(=O)C2CCN(S(=O)(=O)c3ccc4c(c3)CC(C)N4C(C)=O)CC2)cc1Cl (stereo unspecified) returned RE007 growth inh inactive, LmPK inh inactive, Tb PYK inh inactive, Cycloheximide cs 17.1, Shiga toxin inh inactive and Giardia FBPA inh inactive.
COc1ccccc1NC(=O)Cn1nnc(-c2ccccc2NC(=O)c2cc3ccccc3oc2=O)n1 was read as RE007 growth inh inactive, LmPK inh inactive, Tb PYK inh inactive, Cycloheximide cs 39.3, Shiga toxin inh 80.1 and Giardia FBPA inh inactive.
CN1CCN(C(=O)c2cc(COc3ccc(F)cc3Cl)on2)CC1c1ccccc1 (stereo unspecified) was read as RE007 growth inh inactive, LmPK inh inactive, Tb PYK inh inactive, Cycloheximide cs inactive, Shiga toxin inh inactive and Giardia FBPA inh inactive.
For Nc1ccc(Nc2ccccc2)c(Cl)c1 the results were RE007 growth inh inactive, LmPK inh inactive, Tb PYK inh inactive, Cycloheximide cs 27, Shiga toxin inh 52 and Giardia FBPA inh inactive.
Cc1ccccc1CSc1ccc(-c2cccs2)nn1 was read as Tb PYK inh inactive.
Screening CCC(C)(C)O returned Cycloheximide cs inactive, Shiga toxin inh inactive and Giardia FBPA inh inactive.
CCN(CC)Cc1c(C(=O)N/N=C/c2cccs2)nnn1-c1nonc1N was read as RE007 growth inh inactive, LmPK inh inactive, Tb PYK inh inactive, Cycloheximide cs inactive, Shiga toxin inh inactive and Giardia FBPA inh inactive.
For O=c1[nH]c(=O)n(C2CC(O)C(CO)O2)cc1F (stereo unspecified) the results were Giardia FBPA inh inactive.
Cc1ccc(O)c(N=CC2=C(O)c3ccccc3C2=O)c1 was read as RE007 growth inh inactive, LmPK inh inactive, Tb PYK inh inactive, Cycloheximide cs 32.6, Shiga toxin inh 108.5 and Giardia FBPA inh inactive.
COCc1c(CCl)cnc(C)c1O was read as RE007 growth inh inactive, LmPK inh inactive, Tb PYK inh inactive, Cycloheximide cs 8.1, Shiga toxin inh 47.9 and Giardia FBPA inh inactive.
`CC(=O)Nc1cccc(NC(=O)c2cccc3cccnc23)c1` gave RE007 growth inh inactive, LmPK inh inactive, Tb PYK inh inactive, Cycloheximide cs 19, Shiga toxin inh inactive and Giardia FBPA inh inactive.
For Cc1ccc2nc(CSc3nnc(NC(=O)c4ccc(C(C)(C)C)cc4)s3)cc(=O)n2c1 the results were Tb PYK inh inactive.
`CC(=O)N1CCN(c2nc3ccc([N+](=O)[O-])cc3s2)CC1` gave RE007 growth inh inactive, LmPK inh inactive, Tb PYK inh inactive, Cycloheximide cs inactive, Shiga toxin inh inactive and Giardia FBPA inh inactive.
Cc1ccc(S(=O)(=O)CCN2CCC(n3cccc3)CC2)cc1 was read as RE007 growth inh inactive, LmPK inh inactive, Tb PYK inh inactive, Cycloheximide cs inactive, Shiga toxin inh inactive and Giardia FBPA inh inactive.
For COc1ccc(OC)c(-n2c(-c3cc(-c4ccc(F)cc4)n[nH]3)n[nH]c2=S)c1 the results were RE007 growth inh inactive, LmPK inh 14µM, Tb PYK inh inconclusive, Cycloheximide cs inactive, Shiga toxin inh inactive and Giardia FBPA inh inactive.
O=C1C=CC(=O)c2c(O)c(N3CCN(CCO)CC3)c(Cl)c(O)c21 was read as RE007 growth inh 63µM and Tb PYK inh inconclusive.
`O=C(Nc1cccc(O)c1)c1ccccc1` gave RE007 growth inh inactive, LmPK inh inactive, Tb PYK inh inactive, Cycloheximide cs 20, Shiga toxin inh 38 and Giardia FBPA inh inactive.
